What was measured:
Assay in all cases: log2 ratio of Biotin-Ahx-Ub-VS probe labelling (fragment/DMSO); higher = less target engagement (more negative = stronger competition), active = hit call of the paper (q ≤ 0.05, log2 ratio ≤ -1)
Settings in all cases: compound concentration: 200 uM; treatment time: 3 h
[1] = target: T1, USP19 (UniProt O94966)
T1 sequence (whole entry): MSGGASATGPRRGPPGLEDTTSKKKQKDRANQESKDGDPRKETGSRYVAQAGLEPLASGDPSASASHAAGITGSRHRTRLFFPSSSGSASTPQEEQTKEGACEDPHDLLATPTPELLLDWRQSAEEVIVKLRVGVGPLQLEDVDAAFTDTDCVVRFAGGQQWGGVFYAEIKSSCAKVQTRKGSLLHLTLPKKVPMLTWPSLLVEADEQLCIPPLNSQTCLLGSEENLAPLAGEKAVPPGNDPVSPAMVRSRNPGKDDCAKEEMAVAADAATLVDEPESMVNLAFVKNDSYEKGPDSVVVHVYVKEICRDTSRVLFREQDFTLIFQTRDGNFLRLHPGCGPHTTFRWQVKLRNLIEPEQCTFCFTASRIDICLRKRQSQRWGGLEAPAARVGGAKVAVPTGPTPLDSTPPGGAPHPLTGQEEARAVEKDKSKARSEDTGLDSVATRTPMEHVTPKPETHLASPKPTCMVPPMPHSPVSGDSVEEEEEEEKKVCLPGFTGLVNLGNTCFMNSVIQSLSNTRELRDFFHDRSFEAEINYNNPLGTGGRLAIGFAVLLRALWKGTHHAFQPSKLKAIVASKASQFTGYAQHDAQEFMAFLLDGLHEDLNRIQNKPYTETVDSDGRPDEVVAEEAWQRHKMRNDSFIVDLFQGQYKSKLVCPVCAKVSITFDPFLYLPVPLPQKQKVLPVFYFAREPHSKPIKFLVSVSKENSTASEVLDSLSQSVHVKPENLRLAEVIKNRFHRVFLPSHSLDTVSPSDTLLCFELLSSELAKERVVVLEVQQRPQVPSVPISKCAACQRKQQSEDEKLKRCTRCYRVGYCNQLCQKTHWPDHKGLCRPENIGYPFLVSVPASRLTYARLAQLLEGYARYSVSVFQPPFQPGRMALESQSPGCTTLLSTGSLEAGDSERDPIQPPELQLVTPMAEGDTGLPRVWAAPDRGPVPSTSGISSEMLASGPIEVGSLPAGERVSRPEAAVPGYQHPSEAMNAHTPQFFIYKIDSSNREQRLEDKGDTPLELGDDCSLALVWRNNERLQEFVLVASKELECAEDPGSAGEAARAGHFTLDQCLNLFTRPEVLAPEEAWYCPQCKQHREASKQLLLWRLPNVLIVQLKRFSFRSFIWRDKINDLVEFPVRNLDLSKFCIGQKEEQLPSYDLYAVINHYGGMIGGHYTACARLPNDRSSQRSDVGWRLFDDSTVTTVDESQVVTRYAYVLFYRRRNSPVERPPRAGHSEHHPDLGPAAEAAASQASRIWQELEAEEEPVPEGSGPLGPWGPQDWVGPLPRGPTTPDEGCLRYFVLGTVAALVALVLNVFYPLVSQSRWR
Outline: (§1)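 Average log2 ratios of fragment over vehicle were obtained by unpaired t-test from global-median-normalised Spectronaut label-free quantities. Proteins with ≥2 unique peptides were included. HEK293T lysate (495 µg per sample) was treated in triplicate with fragment at 200 µM or vehicle for 3 h, then with Biotin-Ahx-Ub-VS at 0.5 µM final for 1 h, and labelled DUBs were NeutrAvidin-enriched and run by diaPASEF LC-MS/MS.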

[2] = target: USP24 (UniProt Q9UPU5)
Outline: as §1

[3] = target: T2, USP25 (UniProt Q9UHP3)
T2 sequence (whole entry): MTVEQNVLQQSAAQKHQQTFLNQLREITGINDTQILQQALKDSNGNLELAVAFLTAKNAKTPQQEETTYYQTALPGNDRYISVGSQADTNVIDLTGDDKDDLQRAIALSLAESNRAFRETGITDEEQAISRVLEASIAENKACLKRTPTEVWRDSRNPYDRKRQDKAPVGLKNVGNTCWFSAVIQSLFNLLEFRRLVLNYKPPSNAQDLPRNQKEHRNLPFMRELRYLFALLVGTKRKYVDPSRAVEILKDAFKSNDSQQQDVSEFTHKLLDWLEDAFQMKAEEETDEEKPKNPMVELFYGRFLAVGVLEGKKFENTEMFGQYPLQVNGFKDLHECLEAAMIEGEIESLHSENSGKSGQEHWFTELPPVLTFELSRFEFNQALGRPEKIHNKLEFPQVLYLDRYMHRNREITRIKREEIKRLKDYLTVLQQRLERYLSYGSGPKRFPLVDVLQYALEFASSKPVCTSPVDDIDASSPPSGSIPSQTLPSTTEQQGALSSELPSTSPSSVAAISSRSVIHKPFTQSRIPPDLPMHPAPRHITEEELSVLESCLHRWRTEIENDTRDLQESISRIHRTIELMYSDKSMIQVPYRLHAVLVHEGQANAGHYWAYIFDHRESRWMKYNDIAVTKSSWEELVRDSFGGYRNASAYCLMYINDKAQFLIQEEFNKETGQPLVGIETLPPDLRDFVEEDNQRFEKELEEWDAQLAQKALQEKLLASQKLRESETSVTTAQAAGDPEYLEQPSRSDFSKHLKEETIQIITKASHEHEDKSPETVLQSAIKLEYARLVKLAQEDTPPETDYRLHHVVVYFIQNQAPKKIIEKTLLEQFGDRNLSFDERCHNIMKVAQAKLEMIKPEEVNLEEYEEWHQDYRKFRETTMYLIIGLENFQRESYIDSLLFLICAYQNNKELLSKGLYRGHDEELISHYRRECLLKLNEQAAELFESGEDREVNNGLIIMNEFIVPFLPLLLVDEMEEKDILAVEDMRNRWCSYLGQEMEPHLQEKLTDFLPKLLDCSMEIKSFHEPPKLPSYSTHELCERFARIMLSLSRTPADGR
Outline: as §1

[4] = target: T3, USP28 (UniProt Q96RU2)
T3 sequence (whole entry): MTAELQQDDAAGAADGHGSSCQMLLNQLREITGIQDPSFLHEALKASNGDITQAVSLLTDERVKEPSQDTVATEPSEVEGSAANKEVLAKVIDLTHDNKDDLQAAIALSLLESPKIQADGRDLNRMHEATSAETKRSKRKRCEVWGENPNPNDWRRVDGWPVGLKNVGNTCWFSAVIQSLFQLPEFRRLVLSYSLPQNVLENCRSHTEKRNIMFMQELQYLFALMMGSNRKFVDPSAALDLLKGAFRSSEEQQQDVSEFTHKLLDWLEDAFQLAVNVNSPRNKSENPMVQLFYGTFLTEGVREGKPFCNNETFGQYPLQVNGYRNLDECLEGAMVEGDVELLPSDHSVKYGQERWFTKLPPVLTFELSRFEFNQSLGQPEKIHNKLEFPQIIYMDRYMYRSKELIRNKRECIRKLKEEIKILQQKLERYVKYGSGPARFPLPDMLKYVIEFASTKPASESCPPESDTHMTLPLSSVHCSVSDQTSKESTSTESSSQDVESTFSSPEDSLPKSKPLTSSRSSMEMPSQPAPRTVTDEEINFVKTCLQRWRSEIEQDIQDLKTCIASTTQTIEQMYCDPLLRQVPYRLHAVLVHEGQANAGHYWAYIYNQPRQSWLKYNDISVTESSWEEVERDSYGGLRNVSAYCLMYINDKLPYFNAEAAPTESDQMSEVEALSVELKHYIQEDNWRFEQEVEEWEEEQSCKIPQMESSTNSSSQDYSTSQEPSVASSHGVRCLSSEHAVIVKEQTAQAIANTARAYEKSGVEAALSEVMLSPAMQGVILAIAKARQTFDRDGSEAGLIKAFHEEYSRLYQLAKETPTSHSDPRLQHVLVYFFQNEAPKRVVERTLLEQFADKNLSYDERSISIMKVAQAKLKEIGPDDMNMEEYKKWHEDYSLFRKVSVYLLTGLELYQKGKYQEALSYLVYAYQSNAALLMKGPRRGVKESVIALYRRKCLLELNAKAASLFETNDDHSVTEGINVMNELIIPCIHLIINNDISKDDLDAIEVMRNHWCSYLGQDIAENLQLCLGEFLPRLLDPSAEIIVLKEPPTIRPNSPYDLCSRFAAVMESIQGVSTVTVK
Outline: as §1

Measured: log2 ratio of Biotin-Ahx-Ub-VS probe labelling

Sequence of USP24 (Q9UPU5 whole entry): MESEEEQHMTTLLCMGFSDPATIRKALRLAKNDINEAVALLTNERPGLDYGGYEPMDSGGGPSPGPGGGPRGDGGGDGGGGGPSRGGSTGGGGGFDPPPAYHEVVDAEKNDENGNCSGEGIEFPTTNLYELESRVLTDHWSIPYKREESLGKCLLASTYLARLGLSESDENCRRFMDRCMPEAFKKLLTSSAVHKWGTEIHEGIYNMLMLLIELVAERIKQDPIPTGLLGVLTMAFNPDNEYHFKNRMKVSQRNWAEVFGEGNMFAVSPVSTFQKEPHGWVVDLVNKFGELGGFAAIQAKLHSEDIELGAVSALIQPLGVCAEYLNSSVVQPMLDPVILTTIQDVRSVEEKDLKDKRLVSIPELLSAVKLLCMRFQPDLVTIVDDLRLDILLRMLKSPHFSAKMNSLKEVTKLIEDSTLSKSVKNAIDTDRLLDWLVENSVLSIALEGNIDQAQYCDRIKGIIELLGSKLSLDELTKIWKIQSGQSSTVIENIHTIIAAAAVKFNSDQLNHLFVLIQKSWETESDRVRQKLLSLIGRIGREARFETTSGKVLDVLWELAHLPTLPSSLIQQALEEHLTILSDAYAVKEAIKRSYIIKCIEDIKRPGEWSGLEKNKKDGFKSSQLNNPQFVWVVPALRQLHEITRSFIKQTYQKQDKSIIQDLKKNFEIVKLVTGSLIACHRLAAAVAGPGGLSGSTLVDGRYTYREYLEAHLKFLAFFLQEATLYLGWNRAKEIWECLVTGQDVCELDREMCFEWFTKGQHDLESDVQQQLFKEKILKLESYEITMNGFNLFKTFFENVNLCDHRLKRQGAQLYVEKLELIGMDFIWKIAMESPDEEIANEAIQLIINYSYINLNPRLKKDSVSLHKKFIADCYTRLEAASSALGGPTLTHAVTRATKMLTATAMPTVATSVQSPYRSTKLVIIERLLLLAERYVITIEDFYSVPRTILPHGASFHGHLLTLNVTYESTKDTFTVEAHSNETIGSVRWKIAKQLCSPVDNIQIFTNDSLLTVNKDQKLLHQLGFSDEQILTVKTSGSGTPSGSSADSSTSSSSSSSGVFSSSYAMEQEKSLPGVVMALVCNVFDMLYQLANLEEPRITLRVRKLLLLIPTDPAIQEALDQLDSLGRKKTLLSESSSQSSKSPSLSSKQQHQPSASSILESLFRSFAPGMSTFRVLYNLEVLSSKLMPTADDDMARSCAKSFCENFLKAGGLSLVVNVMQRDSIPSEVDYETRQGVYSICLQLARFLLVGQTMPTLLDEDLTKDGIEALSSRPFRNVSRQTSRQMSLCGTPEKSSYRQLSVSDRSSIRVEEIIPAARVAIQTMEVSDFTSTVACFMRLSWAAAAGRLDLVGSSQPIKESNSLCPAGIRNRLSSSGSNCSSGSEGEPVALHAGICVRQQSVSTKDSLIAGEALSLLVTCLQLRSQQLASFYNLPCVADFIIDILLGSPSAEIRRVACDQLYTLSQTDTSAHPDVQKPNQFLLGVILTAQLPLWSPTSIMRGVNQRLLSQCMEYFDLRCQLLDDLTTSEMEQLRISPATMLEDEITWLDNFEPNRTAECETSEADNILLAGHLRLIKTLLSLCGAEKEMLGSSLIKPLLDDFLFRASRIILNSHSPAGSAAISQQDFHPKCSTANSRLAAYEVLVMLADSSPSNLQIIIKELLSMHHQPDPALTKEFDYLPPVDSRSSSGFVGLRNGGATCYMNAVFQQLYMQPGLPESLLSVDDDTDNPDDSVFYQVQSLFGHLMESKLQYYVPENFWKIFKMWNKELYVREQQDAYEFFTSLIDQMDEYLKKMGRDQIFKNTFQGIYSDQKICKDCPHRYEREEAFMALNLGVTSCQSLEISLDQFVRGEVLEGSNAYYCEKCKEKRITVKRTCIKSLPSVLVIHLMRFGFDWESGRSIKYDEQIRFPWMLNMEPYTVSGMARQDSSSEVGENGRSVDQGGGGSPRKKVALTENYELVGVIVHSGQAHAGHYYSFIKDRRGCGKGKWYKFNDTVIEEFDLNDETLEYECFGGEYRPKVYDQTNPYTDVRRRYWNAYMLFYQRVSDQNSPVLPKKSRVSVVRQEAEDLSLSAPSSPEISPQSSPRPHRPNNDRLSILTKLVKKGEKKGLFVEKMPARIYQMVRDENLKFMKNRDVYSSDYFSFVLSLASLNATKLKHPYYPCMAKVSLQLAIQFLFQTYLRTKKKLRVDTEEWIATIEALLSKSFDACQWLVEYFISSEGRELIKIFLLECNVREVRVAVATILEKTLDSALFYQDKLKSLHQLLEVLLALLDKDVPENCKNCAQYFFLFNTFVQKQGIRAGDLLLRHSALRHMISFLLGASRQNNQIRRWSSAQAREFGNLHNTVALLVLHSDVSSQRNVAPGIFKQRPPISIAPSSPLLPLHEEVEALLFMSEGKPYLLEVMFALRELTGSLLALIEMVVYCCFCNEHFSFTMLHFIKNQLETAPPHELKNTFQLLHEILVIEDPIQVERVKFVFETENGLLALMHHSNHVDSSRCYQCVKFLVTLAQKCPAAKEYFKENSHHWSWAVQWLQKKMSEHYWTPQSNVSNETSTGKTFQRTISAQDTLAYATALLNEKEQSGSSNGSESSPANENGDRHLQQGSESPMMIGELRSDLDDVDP

Cc1ncsc1CCNC(=O)CCl
inactive: [1] 0.249 | [2] 0.197 | [3] -0.144 | [4] 0.0198

From the supplement of paper PMC11732987, “Enantioselective OTUD7B fragment discovery through chemoproteomics screening and high-throughput optimisation” (Communications Chemistry, 2025)
